Compound activity from PubChem BioAssay.
Shown are actives, neighbours in structure and some others; about 10% of the full set was active somewhere.
ELG1 repair inh: inhibitors of ELG1-dependent DNA repair in HEK293T cells; HEK293T ELG1-luciferase reporter, luminescence, 16 h; DNA damage induced by 5-fluorouridine; Potency, µM (doses to about 46.1 µM), most hits filed as inhibitors; 330,000 tested, 2.3% active; also: nearly all actives have a fitted effect of over 55% in size
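Step one: seed 2,000 cells per well. Step two: pin-transfer compound or DMSO alongside 5-fluorouridine. Step three: incubate 16 hr, 37 °C, 5% CO2. Step four: add ONE-Glo, wait 30 min, read luminescence.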
VP16 counter: Gal4-VP16 reporter inhibition counter-screen; Drosophila S2 Gal4-VP16 UAS-luciferase, luminescence, 20 h; 310,000 tested, 3.5% active; Potency, µM (top dose mostly 53.6 µM), hits mostly inhibitors;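 also: Gal4-VP16 expression switched on by copper sulfate through the metallothionein promoter; nearly all actives have a fitted effect of over 50% in size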
SW480 rereplic: inducers of DNA re-replication in SW480 colon cancer cells | SW480 DNA re-replication, Hoechst DNA content imaging, 48 h | Potency, µM (top dose mostly 46.1 µM), usual class: activators | 340,000 tested, 1.8% active; also: nearly all actives have a fitted effect of over 55% in size
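Hoechst fluorescence of nuclei (405 nm excitation, 500-530 nm emission) measured by plate-scanning imager after 48 hr compound exposure at 37 C; re-replication scored as increased number of nuclei with elevated intensity.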
RORgamma inh: blocks mouse ROR gamma transcriptional activity | P51450 | Drosophila S2 Gal4-RORgamma UAS-luciferase reporter, 20 h | Potency, µM (highest dose often 53.6 µM), hits mostly inhibitors | 310,000 tested, 5.4% active; also: nearly all actives have a fitted effect of over 60% in size
Target sequence (P51450 whole entry, looked up, the tested form may be a part): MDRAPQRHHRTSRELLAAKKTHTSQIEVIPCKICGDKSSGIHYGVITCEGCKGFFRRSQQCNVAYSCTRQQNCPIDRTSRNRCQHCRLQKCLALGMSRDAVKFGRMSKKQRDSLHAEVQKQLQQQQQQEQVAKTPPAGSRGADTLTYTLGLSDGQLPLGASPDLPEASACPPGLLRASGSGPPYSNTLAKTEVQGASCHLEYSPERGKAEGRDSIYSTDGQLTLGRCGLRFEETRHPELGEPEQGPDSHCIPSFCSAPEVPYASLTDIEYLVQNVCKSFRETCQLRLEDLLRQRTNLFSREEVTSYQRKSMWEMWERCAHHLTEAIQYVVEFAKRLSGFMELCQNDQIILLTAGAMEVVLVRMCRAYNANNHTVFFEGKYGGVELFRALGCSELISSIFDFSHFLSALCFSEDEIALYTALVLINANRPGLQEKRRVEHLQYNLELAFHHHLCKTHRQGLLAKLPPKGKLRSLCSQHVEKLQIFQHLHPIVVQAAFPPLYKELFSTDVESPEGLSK
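In this cell-based reporter format, copper sulfate (700 uM final) drives Gal4–ROR gamma fusion expression from a metallothionein promoter in Drosophila Schneider cells; compounds preincubated 1 hr, reporter read after 20 hr at ambient temperature.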
MCF10A rerep: inducers of DNA re-replication in MCF 10A breast cells; 350,000 tested, 2.9% active; MCF 10A DNA re-replication, Hoechst nuclear intensity, 48 h; Potency, µM (series often up to 46.1 µM), most hits filed as activators; AID 624296; also: nearly all actives have a fitted effect of over 50% in size
Large screens that a line does not name were inactive. Calls follow the shape of the dose curve; as a rule, active = well fitted curve in the direction sought with a large enough effect; inconclusive = small, poorly fitted or top-dose-only effect, or another doubt; inactive = no such curve, though single readings can be large; an effect the other way counts as inactive or inconclusive.

Cc1ccccc1C(=O)Nc1ccc(N2CCCC2)cc1	ELG1 repair inh inconclusive
C=CCn1c(SC(C)C(=O)NCC2CCCO2)nnc1-c1ccc(OC)cc1 (stereo unspecified)	none (no result: VP16 counter, RORgamma inh)
O=S(=O)(c1ccc(NC(=S)N/N=C/c2ccc(O)c(O)c2)cc1)N1CCOCC1	SW480 rereplic inconclusive
O=C(Cc1cccs1)Nc1nnc(-c2ccccc2)s1	ELG1 repair inh inconclusive, MCF10A rerep 0.651µM
O=C(/C=C\c1ccccc1OC(=O)c1ccccc1F)c1cc2ccccc2o1	ELG1 repair inh inconclusive, VP16 counter 0.32µM, RORgamma inh inconclusive, MCF10A rerep inconclusive
COc1ccc2c(c1OC)C(=O)OC2Nc1nc(-c2cccc([N+](=O)[O-])c2)cs1 (stereo unspecified)	ELG1 repair inh inconclusive, RORgamma inh inconclusive
Cc1sc2ncnc(N3CCC(C(=O)NNC(=O)COc4ccc(Cl)cc4)CC3)c2c1C	MCF10A rerep inconclusive (no result: ELG1 repair inh, VP16 counter, RORgamma inh)
COc1ccccc1C(=O)NC(=O)CSc1nnnn1C	none (no result: VP16 counter, RORgamma inh)
Cc1cccc2c1c(N=NC(N)=S)c(O)n2C1OC(CO)C(O)C(O)C1O (stereo unspecified)	none
COc1ccc(/C=N/NC(=O)CCn2cnc(-c3ccccc3)c2-c2ccccc2)cc1	ELG1 repair inh inconclusive, SW480 rereplic 3.3µM, RORgamma inh inconclusive, MCF10A rerep 1.6µM
C=CCNC(=S)NNC(=O)c1csc(C)c1CC	SW480 rereplic inconclusive, RORgamma inh 8.9µM
O=C(CC(Sc1ccc(Br)cc1)C(=O)O)c1ccc(Br)cc1 (stereo unspecified)	VP16 counter inconclusive, RORgamma inh 14µM (no result: SW480 rereplic, MCF10A rerep)
C=CCNC(=S)N/N=C/c1ccccc1OCCOc1ccccc1	VP16 counter 5µM, SW480 rereplic inconclusive, RORgamma inh 2.5µM
CN1CCN(c2ccccc2NC(=O)c2ccc(-c3cccc(Cl)c3)o2)CC1	ELG1 repair inh inconclusive, SW480 rereplic inconclusive, MCF10A rerep 20.6µM
CNC(=O)c1c(NC(=O)c2ccc(S(=O)(=O)N3CCCc4ccccc43)cc2)sc2c1CCN(C)C2	ELG1 repair inh inconclusive, SW480 rereplic inconclusive, MCF10A rerep 21µM
N#Cc1c(NC(=O)COC(=O)C2CC3C=CC2C3)oc(-c2ccccc2)c1-c1ccccc1 (stereo unspecified)	MCF10A rerep 18.4µM (no result: VP16 counter)
CCC(c1nnnn1C1CCCC1)N1CCC(C(N)=O)CC1 (stereo unspecified)	none
CC1CCCC(NC(=O)CCS(=O)(=O)c2cc3c(cc2Cl)NC(=O)CO3)C1C (stereo unspecified)	none
COC(=O)/C=C\c1cc(O)ccc1O	VP16 counter 11µM, RORgamma inh 14µM (no result: ELG1 repair inh, SW480 rereplic, MCF10A rerep)
O=C(NNC(=S)Nc1ccc(Br)cc1Cl)c1ccncc1	VP16 counter 20µM
CCC(C)[C@H](NC(=O)[C@@H]1Cc2ccccc2CN1)C(=O)Nc1ccc2c(c1)OCO2 (stereo partly specified)	ELG1 repair inh inconclusive
COc1ccc(CCNc2oc(COc3ccccc3Cl)nc2C#N)cc1OC	ELG1 repair inh 23.1µM, RORgamma inh inconclusive, MCF10A rerep inconclusive
Cc1cccc(C)c1NC(=S)NC(=O)c1ccccc1F	VP16 counter 6.3µM, RORgamma inh 4.5µM
COc1ccc(S(=O)(=O)N2CCCCC2)cc1NC(=O)C1COc2ccccc2O1 (stereo unspecified)	ELG1 repair inh 18µM (no result: VP16 counter, RORgamma inh)
Cn1c(=O)c2c(nc(NCc3ccc4c(c3)OCO4)n2Cc2ccc(F)cc2)n(C)c1=O	ELG1 repair inh inconclusive, VP16 counter 10µM, SW480 rereplic inconclusive, MCF10A rerep inconclusive
COc1ccc(-c2nc(NC(=O)c3[nH]c(C)c(C(C)=O)c3C)sc2C)cc1	ELG1 repair inh inconclusive, MCF10A rerep inconclusive
OC1OC[C@H](O)[C@@H](O)[C@@H]1O (stereo partly specified)	none (no result: ELG1 repair inh, SW480 rereplic, MCF10A rerep)
O=Nc1c2nc3ccccc3n(O)c-2c2ccccc12	VP16 counter inconclusive, RORgamma inh inconclusive (no result: SW480 rereplic, MCF10A rerep)
Cc1cc(NC2CCCCC2)nc(-c2ccccc2O)n1	MCF10A rerep 18µM
FC(F)Oc1ccc(NC(=S)NC23CC4CC(CC(C4)C2)C3)cc1	VP16 counter 7.1µM, RORgamma inh 0.79µM
COc1cccc(-c2c(C(=O)N/N=C(\C)c3ccc(Cl)s3)nnn2-c2nonc2N)c1	VP16 counter 10µM, MCF10A rerep inconclusive
CCOc1ccc(NC(=S)NC23CC4CC(CC(C4)C2)C3)cc1	VP16 counter 2.8µM, RORgamma inh 3.2µM
C/C(=N/NC(=O)c1ccc(Cl)s1)c1ccc(NC(=O)COc2ccc(Cl)cc2)cc1	SW480 rereplic inconclusive, RORgamma inh inconclusive, MCF10A rerep inconclusive
O=C(COc1ccc(Cl)cc1Br)N1CCN(c2ncccn2)CC1	none (no result: VP16 counter, RORgamma inh)
O=C(Nc1ccc(C(F)(F)F)cc1)C1CCN(S(=O)(=O)c2ccc(N3CCCC3=O)cc2)CC1	ELG1 repair inh inconclusive, VP16 counter 3.5µM
Fc1ccccc1/C=N/Nc1ncnc2ccccc12	ELG1 repair inh inconclusive, VP16 counter 4.47µM, RORgamma inh 2.82µM
CC1(CCc2ccccc2)NC(=O)N(CC(=O)Nc2ccc3c(c2)OCCO3)C1=O (stereo unspecified)	none
CCc1nnc(NC(=O)CSc2nc(C)cs2)s1	VP16 counter inconclusive, RORgamma inh inconclusive
Cc1ccc2c(c1)N(CC(=O)N1CCN(c3ccccc3)CC1)C(=O)C(C)O2 (stereo unspecified)	none
O=C(Nc1ccc2c(c1)OCO2)c1cc(-c2ccncc2)nc2ccccc12	SW480 rereplic inconclusive, MCF10A rerep 18µM
COc1ccc(-c2oc(NC(=O)CSc3ncn[nH]3)c(C#N)c2-c2ccc(OC)cc2)cc1	ELG1 repair inh inconclusive, SW480 rereplic 35.5µM, MCF10A rerep 14.1µM
CCOC(=O)c1ccc(N=c2sc(C(=O)OC)cc(=O)n2Cc2ccco2)cc1	ELG1 repair inh inconclusive, VP16 counter 8.9µM, SW480 rereplic inconclusive, RORgamma inh inconclusive, MCF10A rerep inconclusive
CN1C(=O)/C(=C/c2cccc(Cl)c2)Sc2ccc(C(=O)N3CCOCC3)cc21	ELG1 repair inh inconclusive, SW480 rereplic inconclusive, MCF10A rerep 21µM
O=C(O)[C@@H]1CCCN(S(=O)(=O)c2cccc3cccnc23)C1	none (no result: VP16 counter, RORgamma inh)
O=C(OCC(=O)N(CCc1ccccc1)Cc1ccccc1)c1ccc(F)c(S(=O)(=O)N2CCOCC2)c1	none (no result: ELG1 repair inh, VP16 counter, RORgamma inh)
CCCCCN(C(=O)CCC(=O)OC(C)C(=O)c1ccccc1)c1c(N)n(CCCC)c(=O)[nH]c1=O (stereo unspecified)	none (no result: VP16 counter, RORgamma inh)
CC(=O)c1cccc(NC(=O)C2CCCN2S(=O)(=O)c2cccc3cccnc23)c1 (stereo unspecified)	ELG1 repair inh inconclusive
Cc1nn(-c2ccccc2)cc1/C=N/NC(N)=S	ELG1 repair inh inconclusive, VP16 counter 4.5µM, RORgamma inh 2.5µM, MCF10A rerep inconclusive
CCOC(=O)N/N=C/c1ccccc1-c1cc(OC)ccc1OC	none (no result: ELG1 repair inh, SW480 rereplic, MCF10A rerep)
COc1ccc(C)cc1N(CC(=O)NC1CCCC1)C(=O)Cn1nnc(-c2ccc(C)o2)n1	none
O=C(NC1CC1)c1ccc2c(c1)S(=O)(=O)c1cc(Cl)ccc1C2=O	none (no result: VP16 counter, SW480 rereplic, RORgamma inh, MCF10A rerep)
CC(C)Nc1nc(NC(N)=S)nc(NC(C)C)n1	ELG1 repair inh inconclusive, RORgamma inh inconclusive
